The campaign covered roughly 5,500 compounds. About 2,000 (36%) were called active. Not shown: some 18% with an inconclusive outcome. Cut-off read from the data, not from the text of the source: active = normalized growth mostly below about 0.91 (no sharp cut-off); inconclusive = no clear call, values can overlap the other calls; inactive = mostly above about 0.92. Some of the results follow.
Assay: chemical genetic growth profiling, strain panel (AID 1159580);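 note: tested at 20 µM; growth read once vehicle control cultures reached saturation at 30 °C; 1 = growth at the plate median or of vehicle wells; lower values mean less growth of the strain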
Details: S. cerevisiae deletion strains, growth OD

Measured: normalized growth

CC(=O)c1ccc(-c2ccc(Cl)c(Cl)c2)o1
inactive: locus YGR229C, strain SMI1, active compounds read low 0.956 | locus YLR058C, strain SHM2 (second series), active compounds read low 0.994 | locus YNL322C, strain KRE1, active compounds read low 0.99
active: locus YAL013W, strain DEP1, active compounds read low 0.803 | locus YBR229C, strain ROT2, active compounds read low 0.825 | locus YCL061C, strain MRC1, active compounds read low 0.776 | locus YDL101C, strain DUN1, active compounds read low 0.661 | locus YDL134C, strain PPH21, active compounds read low 0.428 | locus YEL061C, strain CIN8, active compounds read low 0.445 | locus YGR078C, strain PAC10, active compounds read low 0.863 | locus YHR030C, strain SLT2, active compounds read low 0.0914 | locus YHR087W, strain rtc3, active compounds read low 0.816 | locus YJL187C, strain SWE1, active compounds read low 0.807 | locus YJR043C, strain POL32, active compounds read low 0.8 | locus YJR075W, strain HOC1, active compounds read low 0.787 | locus YLR039C, strain RIC1, active compounds read low 0.207 | locus YLR085C, strain ARP6, active compounds read low 0.112 | locus YLR262C, strain YPT6, active compounds read low 0.264 | locus YML094W, strain GIM5, active compounds read low 0.633 | locus YMR219W, strain ESC1, active compounds read low 0.877 | locus YMR263W, strain SAP30, active compounds read low 0.629 | locus YNL128W, strain TEP1, active compounds read low 0.82 | locus YNL153C, strain GIM3, active compounds read low 0.838 | locus YNL298W, strain CLA4 (second series), active compounds read low 0.373 | locus YNR030W, strain Alg12, active compounds read low 0.483 | locus YOL006C, strain TOP1, active compounds read low 0.15 | locus YPL055C, strain LGE1, active compounds read low 0.747 | locus YPL241C, strain CIN2, active compounds read low 0.365 | locus YPR135W, strain CTF4, active compounds read low 0.213

Source: PubChem BioAssay AID1159580 (chemical genetic matrix, 2015)
